# Data taken from PubChem BioAssay (Tox21).
# Several values for one entry are separate records, joined by “and”; a condition that tells them apart may be missing. Equal values may be shown once. Inconclusive results are not listed. A call without a number means that no potency is given here. A structure can be active in one record and inactive in another. Activity calls are given as the source filed them. Unless noted, calls follow the shape of the dose curve; as a rule, active = well fitted curve in the direction sought with a large enough effect in the repeat runs; inconclusive = weak or mixed curves; inactive = no such curve, though single readings can be large; an effect the other way counts as inactive or inconclusive.
# Legend:
# [1] = qHTS assay to identify small molecule agonists of the estrogen receptor alpha (ER-alpha) signaling pathway in the presence of an antagonist - cell viability counter screen (AID 1259386);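 also: cells exposed to compounds for 22 h at 37 °C before the viability read; nearly all actives have a fitted effect of over 30% in size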; also: potency is read from the fitted curve at half-maximal effect
# How it was run: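 Using estrogen-depleted VM7Luc4E2 cells, the 15-concentration compound series was applied together with 10.0nM ICI-182,780 and incubated 22hr at 37C/5% CO2. Cell viability was then scored by CellTiter-Fluor.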
# [2] = target: Progesterone receptor (Homo sapiens) (UniProt P06401); assay: qHTS assay to identify small molecule agonists of the progesterone receptor (PR) signaling pathway (AID 1346784; calls by dose curve; also: nearly all actives have a fitted effect of over 30% in size; also: potency is read from the fitted curve at half-maximal effect)
# Sequence of Progesterone receptor (Homo sapiens) (P06401 whole entry, looked up): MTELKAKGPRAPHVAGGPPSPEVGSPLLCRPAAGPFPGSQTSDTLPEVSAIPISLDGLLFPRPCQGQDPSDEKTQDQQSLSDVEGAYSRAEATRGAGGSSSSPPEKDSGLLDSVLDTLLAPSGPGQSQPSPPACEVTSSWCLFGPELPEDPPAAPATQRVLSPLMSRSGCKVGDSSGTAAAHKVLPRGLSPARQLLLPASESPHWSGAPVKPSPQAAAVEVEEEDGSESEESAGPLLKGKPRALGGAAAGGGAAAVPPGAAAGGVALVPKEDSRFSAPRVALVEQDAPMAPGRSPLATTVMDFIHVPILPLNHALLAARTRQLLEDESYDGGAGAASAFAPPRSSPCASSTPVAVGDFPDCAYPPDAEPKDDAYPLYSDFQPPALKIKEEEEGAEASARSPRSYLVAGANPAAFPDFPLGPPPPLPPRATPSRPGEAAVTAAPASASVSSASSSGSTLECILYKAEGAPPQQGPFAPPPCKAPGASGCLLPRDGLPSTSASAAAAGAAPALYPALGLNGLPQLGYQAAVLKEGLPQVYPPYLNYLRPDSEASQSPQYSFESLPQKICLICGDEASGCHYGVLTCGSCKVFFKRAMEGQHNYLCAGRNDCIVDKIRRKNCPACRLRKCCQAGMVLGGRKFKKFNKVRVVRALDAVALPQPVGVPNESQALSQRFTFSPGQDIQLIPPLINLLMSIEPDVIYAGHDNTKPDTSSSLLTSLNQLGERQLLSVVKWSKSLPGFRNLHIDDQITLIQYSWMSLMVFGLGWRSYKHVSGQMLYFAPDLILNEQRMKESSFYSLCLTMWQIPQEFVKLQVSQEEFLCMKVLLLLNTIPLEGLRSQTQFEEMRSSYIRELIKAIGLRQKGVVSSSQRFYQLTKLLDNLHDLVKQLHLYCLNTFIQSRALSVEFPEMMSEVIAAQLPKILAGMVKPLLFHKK
# How it was run: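 Seed PR-UAS-bla HEK 293T cells (2% charcoal-stripped FBS), incubate 6 hr at 37C; add compounds in DMSO, 16 hr at 37C; add LiveBLAzer B/G substrate, 2 hr RT; read fluorescence intensity.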
# [3] = target: Progesterone receptor (Homo sapiens) (UniProt P06401); assay: qHTS assay to identify small molecule antagonists of the progesterone receptor (PR) signaling pathway (AID 1346795; active = well fitted inhibition curve with a large enough effect in the signal ratio in the repeat runs, not every such curve was filed as active; the % refers to the signal ratio; also: potency is read from the fitted curve at half-maximal effect)
# How it was run: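 Screening used a GripTite HEK293T line with PR-responsive UAS-beta-lactamase. Cells were challenged with compound in the presence of 1 nM R5020 final for 16 hr at 37C; B/G FRET substrate, 2 hr room temperature, fluorescence.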
# [4] = qHTS assay to identify small molecule agonists of the progesterone receptor (PR) signaling pathway - cell viability counter screen (AID 1346799; calls by dose curve; also: nearly all actives have a fitted effect of over 45% in size; also: potency is read from the fitted curve at half-maximal effect)
# How it was run: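 Using the same plates as the PR reporter screen, HEK293T PR-UAS-bla cells received compounds for 16 hr at 37C and were then lysed with CellTiter-Glo; luminescence was read 30 min later at room temperature.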
# [5] = qHTS assay to identify small molecule antagonists of the TGF-beta/Smad signaling pathway - cell viability counter screen (AID 1346824); also: nearly all actives have a fitted effect of over 50% in size
# How it was run: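 SBE-bla HEK 293T cells were plated overnight at 37 C, then given compounds in DMSO plus TGF-beta1 (added as 0.25 ng/mL solution) for 5 hr. After the bla read, CellTiter-Glo was added to the same wells and luminescence read after 30 min at room temperature.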
# [6] = qHTS assay to identify small molecule agonists of the TGF-beta/Smad signaling pathway - cell viability counter screen (AID 1346829); also: nearly all actives have a fitted effect of over 45% in size; also: potency is read from the fitted curve at half-maximal effect
# How it was run: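 Luminescence from CellTiter-Glo, read after a 30 min room-temperature incubation, gives cell viability of SBE-bla HEK 293T cells treated 5 hr with compounds at 37 C.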
# [7] = qHTS assay to identify small molecule agonists of the TGF-beta/Smad signaling pathway (AID 1346859; active = well fitted activation curve with a large enough effect in the signal ratio in the repeat runs, not every such curve was filed as active; the % refers to the signal ratio; also: series mostly up to about 77 µM)
# How it was run: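 Beta-lactamase reporter activity downstream of Smad binding elements was measured in stably transfected HEK 293T cells; compounds were incubated for 5 hr, substrate for 2 hr at room temperature.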
# [8] = target: Thyrotropin-releasing hormone receptor (Homo sapiens) (UniProt P34981); assay: qHTS assay to identify small molecule antagonists of the thyrotropin-releasing hormone receptor (TRHR) signaling pathway (AID 1346877; active = well fitted inhibition curve with a large enough effect in the repeat runs, not every such curve was filed as active; also: series mostly up to about 51 µM)
# Sequence of Thyrotropin-releasing hormone receptor (Homo sapiens) (P34981 whole entry, looked up): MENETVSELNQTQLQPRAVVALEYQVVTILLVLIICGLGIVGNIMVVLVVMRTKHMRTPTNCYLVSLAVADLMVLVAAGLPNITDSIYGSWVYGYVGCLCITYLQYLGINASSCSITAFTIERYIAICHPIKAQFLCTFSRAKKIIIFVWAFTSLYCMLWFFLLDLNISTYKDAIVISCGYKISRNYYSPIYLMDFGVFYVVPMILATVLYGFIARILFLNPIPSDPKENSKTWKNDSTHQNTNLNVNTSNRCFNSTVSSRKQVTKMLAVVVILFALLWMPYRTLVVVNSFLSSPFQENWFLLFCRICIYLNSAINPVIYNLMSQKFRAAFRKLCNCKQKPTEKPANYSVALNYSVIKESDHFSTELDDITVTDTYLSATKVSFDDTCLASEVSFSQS
# How it was run: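 Calcium signal in dye-loaded TRHR/HEK293 cells; compounds added 5 min before TRH (1 nM final); fluorescence monitored 3 min at 1 s steps.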
# [9] = target: Thyrotropin-releasing hormone receptor (Homo sapiens) (UniProt P34981); assay: qHTS assay to identify small molecule agonists of the thyrotropin-releasing hormone receptor (TRHR) signaling pathway (AID 1346891; calls by dose curve;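 also: HEK293 cells expressing TRHR with calcium dye readout; series mostly up to about 58 µM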)
# How it was run: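 Overnight-plated (18 h, 37 °C, 5% CO2) TRHR-Hek293 cells; 2 h calcium dye at 37 °C; compound in DMSO; 3-min kinetic fluorescence read.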
# [10] = qHTS assay to identify small molecule antagonists of the progesterone receptor (PR) signaling pathway - cell viability counter screen (AID 1346798); also: series mostly up to about 92 µM; nearly all actives have a fitted effect of over 50% in size
# How it was run: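 Measures cytotoxicity in parallel with the PR antagonist reporter read: HEK293T PR-UAS-bla cells get compound and R5020 for 16 hr, and remaining viable cells are quantified by CellTiter-Glo luminescence.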
Structure (SMILES),Potency [1],Potency [2],Potency [3],Potency [4],Potency [5],Potency [6],outcome [7],Potency [8],Potency [9],Potency [10]
O=C(O)[C@H](O)[C@@H](O)C(=O)O,inactive,inactive,inactive,inactive,inactive,inactive,inactive,inactive,inactive,
CO/N=C(\C(=O)OC)c1ccccc1CO/N=C(\C)c1cccc(C(F)(F)F)c1,30.6 µM (active),inactive,6.86 µM (active),,,inactive,inactive,inactive,inactive,inactive
COc1ccc2c3c1O[C@H]1[C@H](O)CC[C@H]4[C@@H](C2)N(C)CC[C@@]341,inactive,inactive,inactive,,inactive,inactive,inactive,inactive,inactive,
C[C@]12CC[C@H]3[C@@H](CCC4=CC(=O)CC[C@@H]43)[C@@H]1CC[C@@H]2OC(=O)CCc1ccco1,inactive,0.841 µM (active),inactive,,inactive,inactive,inactive,inactive,,
C[N+]1(C)[C@@H]2CC[C@H]1CC(OC(=O)C(CO)c1ccccc1)C2 (some centres undefined),inactive,inactive,inactive,inactive,inactive,inactive,inactive,,,
COP(=O)(OC)O/C(=C\Cl)c1cc(Cl)c(Cl)cc1Cl,inactive,inactive,6.86 µM (active),,inactive,inactive,inactive,inactive,,inactive
N#CSCc1ccccc1,inactive,inactive,inactive,,inactive,inactive,inactive,inactive,inactive,
COC(=O)c1ccccc1S(=O)(=O)NC(=O)Nc1nc(C)nc(OC)n1,inactive,inactive,inactive,,inactive,inactive,inactive,inactive,,
COc1ccc(Cc2nccc3cc(OC)c(OC)cc23)cc1OC,13.3 µM (active),inactive,inactive,,inactive,inactive,inactive,inactive,inactive,
ClC(Cl)C(Cl)(Cl)Cl,inactive,inactive,inactive,inactive,inactive,inactive,inactive,inactive,inactive,
COCCC#N,inactive,inactive,inactive,inactive,inactive,inactive,inactive,,,
C=CC(=C)C,inactive,inactive,inactive,inactive,inactive,inactive,inactive,inactive,inactive,
CCCN,inactive,inactive,inactive,inactive,inactive,inactive,inactive,,,
CC[N+]1(CC)CCC(OC(=O)C(O)(c2ccccc2)c2ccccc2)C1 (centres undefined),inactive,inactive,inactive,,inactive,inactive,inactive,inactive,,inactive
c1ccc(N=NNc2ccccc2)cc1,28.3 µM (active) and 27.3 µM (active),inactive,56.4 µM (active) and 48.6 µM (active),inactive,inactive,inactive,inactive,inactive,inactive,
CCCCC/C=C\C/C=C\C/C=C\C/C=C\CCCC(=O)NCC(=O)O,inactive,inactive,26.6 µM (active),,inactive,inactive,inactive,,,
C[C@@H]1CC2=CC(=O)CC[C@@H]2[C@H]2CC[C@@]3(C)[C@@H](CC[C@]3(C)O)[C@@H]21,inactive,0.0017 µM (active),inactive,,inactive,inactive,inactive,,,
O=[N+]([O-])c1ccccc1-c1ccccc1,inactive,inactive,inactive,inactive,inactive,inactive,inactive,inactive,inactive,
CSC(C)(C)/C=N/O,inactive,inactive,inactive,inactive,inactive,inactive,inactive,inactive,inactive,
CCCCCCCCCCCCCCn1cc[n+](C)c1,15.4 µM (active) and 24.1 µM (active),inactive,inactive,30.7 µM (active) and 42.8 µM (active) and inactive,,49.1 µM (active) and 38.5 µM (active) and inactive,inactive,,,
COc1c2c(cc3c1OCO3)CCN(C)C2,inactive,inactive,inactive,inactive,inactive,,inactive,inactive,inactive,
COP(=S)(NC(C)C)Oc1ccc(C)cc1[N+](=O)[O-] (centres undefined),inactive,inactive,7.7 µM (active),,inactive,,inactive,inactive,inactive,inactive
CSC1=N[C@@](C)(c2ccccc2)C(=O)N1Nc1ccccc1,54.5 µM (active),inactive,43.3 µM (active),,,inactive,inactive,inactive,inactive,
CCC(C)Br (centres undefined),inactive,inactive,inactive,inactive,inactive,inactive,inactive,inactive,inactive,
CN1[C@@H]2CC[C@H]1CC(O)C2 (some centres undefined),inactive,inactive,inactive,inactive,inactive,,inactive,inactive,inactive,inactive
C#CC1(O)CCCCC1,inactive,inactive,inactive,inactive,inactive,,inactive,inactive,inactive,inactive
O=[N+]([O-])c1ccc(Cl)c(Cl)c1Cl,inactive,inactive,inactive,inactive,inactive,,inactive,inactive,inactive,inactive
